PubChem BioAssay AID1159580 (chemical genetic matrix, 2015)
Values joined by “and” are separate entries in the source; they are usually repeats but may differ in a detail not shown here. Equal entries are not always repeated. In all, about 5,500 compounds went through this assay and about 2,000 (36%) were called active. Inconclusive results (about 18%) are left out. No stated cut-off is given here; in the data, active means normalized growth mostly below about 0.91 (no sharp cut-off); inconclusive means no clear call, values can overlap the other calls; inactive means mostly above about 0.92. The list shows a part of the results.

Assay: chemical genetic growth profiling, strain panel (AID 1159580);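 further: tested at 20 µM; growth read once vehicle control cultures reached saturation at 30 °C; 1 = growth at the plate median or of vehicle wells; lower values mean less growth of the strain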
Settings: growth OD

Measured: normalized growth

NC(N)=NCCCCN=C(N)N
inactive: S. cerevisiae deletion strains, locus YKL009W, strain mrt4, active compounds read low 1 | S. cerevisiae deletion strains, locus YKL068W, active compounds read low 0.988 | S. cerevisiae deletion strains, locus YKL085W, strain MDH1 (second series), active compounds read low 1.03 | S. cerevisiae deletion strains, locus YKL085W, strain MDH1, active compounds read low 1.03 | S. cerevisiae deletion strains, locus YKL160W, strain elf1, active compounds read low 1.02 | S. cerevisiae deletion strains, locus YKL190W, strain CNB1, active compounds read low 0.985 | S. cerevisiae deletion strains, locus YKR001C, strain vps1, active compounds read low 1.01 | S. cerevisiae deletion strains, locus YKR026C, strain gcn3, active compounds read low 0.995 | S. cerevisiae deletion strains, locus YKR091W, strain srl3, active compounds read low 1 | S. cerevisiae deletion strains, locus YLL001W, strain dnm1, active compounds read low 1.01 | S. cerevisiae deletion strains, locus YLL026W, active compounds read low 1.01 | S. cerevisiae deletion strains, locus YLL041C, strain sdh2, active compounds read low 0.986 | S. cerevisiae deletion strains, locus YLR027C, strain aat2, active compounds read low 1 | S. cerevisiae deletion strains, locus YLR039C, strain RIC1, active compounds read low 0.99 | S. cerevisiae deletion strains, locus YLR058C, strain SHM2, active compounds read low 0.972 | S. cerevisiae deletion strains, locus YLR102C, strain apc9, active compounds read low 0.993 | S. cerevisiae deletion strains, locus YLR113W, strain HOG1, active compounds read low 0.97 | S. cerevisiae deletion strains, locus YLR221C, strain rsa3, active compounds read low 1.04 | S. cerevisiae deletion strains, locus YLR258W, strain gsy2, active compounds read low 1.01 | S. cerevisiae deletion strains, locus YLR262C, strain YPT6 (second series), active compounds read low 1.02 | S. cerevisiae deletion strains, locus YLR262C, strain YPT6, active compounds read low 0.963 | S. cerevisiae deletion strains, locus YLR268W, strain sec22, active compounds read low 0.978 | S. cerevisiae deletion strains, locus YLR320W, strain mms22, active compounds read low 1.05 | S. cerevisiae deletion strains, locus YLR330W, strain CHS5, active compounds read low 0.993 | S. cerevisiae deletion strains, locus YLR342W, strain FKS1 (second series), active compounds read low 1.03 | S. cerevisiae deletion strains, locus YLR342W, strain FKS1, active compounds read low 0.993 | S. cerevisiae deletion strains, locus YLR357W, strain rsc2, active compounds read low 0.998 | S. cerevisiae deletion strains, locus YLR370C, strain arc18, active compounds read low 0.991 | S. cerevisiae deletion strains, locus YLR371W, strain rom2, active compounds read low 0.95 | S. cerevisiae deletion strains, locus YLR384C, strain iki3, active compounds read low 0.997 | S. cerevisiae deletion strains, locus YLR418C, strain cdc73, active compounds read low 0.971 | S. cerevisiae deletion strains, locus YML016C, strain PPZ1, active compounds read low 0.992 | S. cerevisiae deletion strains, locus YML032C, strain rad52, active compounds read low 1.01 | S. cerevisiae deletion strains, locus YML120C, strain ndi1, active compounds read low 0.998 | S. cerevisiae deletion strains, locus YML124C, strain tub3, active compounds read low 0.997 | S. cerevisiae deletion strains, locus YMR058W, strain fet3, active compounds read low 0.998 | S. cerevisiae deletion strains, locus YMR078C, strain ctf18, active compounds read low 0.992 | S. cerevisiae deletion strains, locus YMR125W, strain sto1, active compounds read low 0.963 | S. cerevisiae deletion strains, locus YMR129W, active compounds read low 1 | S. cerevisiae deletion strains, locus YMR205C, strain PFK2, active compounds read low 1.03 | S. cerevisiae deletion strains, locus YMR223W, strain ubp8, active compounds read low 1.01 | S. cerevisiae deletion strains, locus YMR231W, strain pep5, active compounds read low 0.993 | S. cerevisiae deletion strains, locus YMR263W, strain SAP30, active compounds read low 0.953 and 0.994 | S. cerevisiae deletion strains, locus YMR307W, strain GAS1, active compounds read low 1.06 and 0.991 | S. cerevisiae deletion strains, locus YNL067W, strain RPL9B, active compounds read low 0.972 | S. cerevisiae deletion strains, locus YNL071W, strain lat1, active compounds read low 0.991 | S. cerevisiae deletion strains, locus YNL128W, strain TEP1, active compounds read low 0.92 and 0.999 | S. cerevisiae deletion strains, locus YNL153C, strain GIM3, active compounds read low 0.978 | S. cerevisiae deletion strains, locus YNL175C, strain NOP13, active compounds read low 1.01 | S. cerevisiae deletion strains, locus YNL183C, strain NPR1, active compounds read low 0.92 | S. cerevisiae deletion strains, locus YNL197C, strain WHI3, active compounds read low 1.02 | S. cerevisiae deletion strains, locus YNL209W, strain ssb2, active compounds read low 1.01 | S. cerevisiae deletion strains, locus YNL224C, strain SQS1, active compounds read low 1.01 | S. cerevisiae deletion strains, locus YNL233W, strain BNI4, active compounds read low 0.979 | S. cerevisiae deletion strains, locus YNL248C, strain rpa49, active compounds read low 0.967 | S. cerevisiae deletion strains, locus YNL250W, strain rad50, active compounds read low 0.98 | S. cerevisiae deletion strains, locus YNL271C, strain bni1, active compounds read low 0.994 | S. cerevisiae deletion strains, locus YNL298W, strain CLA4, active compounds read low 0.994 | S. cerevisiae deletion strains, locus YNL307C, strain MCK1, active compounds read low 1.01 | S. cerevisiae deletion strains, locus YNL322C, strain KRE1 (second series), active compounds read low 1 | S. cerevisiae deletion strains, locus YNL322C, strain KRE1, active compounds read low 0.977 | S. cerevisiae deletion strains, locus YNR049C, strain mso1, active compounds read low 0.997 | S. cerevisiae deletion strains, locus YNR052C, strain pop2, active compounds read low 0.997 | S. cerevisiae deletion strains, locus YOL006C, strain TOP1, active compounds read low 0.957 | S. cerevisiae deletion strains, locus YOL012C, strain htz1 0.788 | S. cerevisiae deletion strains, locus YOL147C, strain pex11, active compounds read low 0.993 | S. cerevisiae deletion strains, locus YOR001W, strain rrp6, active compounds read low 0.97 | S. cerevisiae deletion strains, locus YOR061W, strain CKA2, active compounds read low 0.955 | S. cerevisiae deletion strains, locus YOR069W, strain VPS5, active compounds read low 0.999 | S. cerevisiae deletion strains, locus YOR070C, strain gyp1, active compounds read low 1.02 | S. cerevisiae deletion strains, locus YOR080W, strain dia2, active compounds read low 1.01 | S. cerevisiae deletion strains, locus YOR083W, strain WHI5 (second series), active compounds read low 0.988 | S. cerevisiae deletion strains, locus YOR083W, strain WHI5, active compounds read low 1.04 | S. cerevisiae deletion strains, locus YOR106W, strain vam3, active compounds read low 1.03 | S. cerevisiae deletion strains, locus YOR136W, strain idh2, active compounds read low 0.997 | S. cerevisiae deletion strains, locus YOR144C, strain elg1, active compounds read low 0.999 | S. cerevisiae deletion strains, locus YOR184W, strain ser1, active compounds read low 1.03 | S. cerevisiae deletion strains, locus YOR231W, strain MKK1, active compounds read low 0.968 | S. cerevisiae deletion strains, locus YOR265W, strain rbl2, active compounds read low 1.01 | S. cerevisiae deletion strains, locus YOR270C, strain vph1, active compounds read low 0.991 | S. cerevisiae deletion strains, locus YOR290C, strain snf2, active compounds read low 0.968 | S. cerevisiae deletion strains, locus YOR316C, strain cot1, active compounds read low 0.988 | S. cerevisiae deletion strains, locus YPL051W, strain arl3, active compounds read low 1.04 | S. cerevisiae deletion strains, locus YPL055C, strain LGE1, active compounds read low 0.95 and 0.989 | S. cerevisiae deletion strains, locus YPL078C, strain atp4, active compounds read low 1.01 | S. cerevisiae deletion strains, locus YPL106C, strain sse1, active compounds read low 1.01 | S. cerevisiae deletion strains, locus YPL240C, strain hsp82, active compounds read low 1.01 | S. cerevisiae deletion strains, locus YPL241C, strain CIN2, active compounds read low 0.988 and 0.994 | S. cerevisiae deletion strains, locus YPL256C, strain CLN2, active compounds read low 0.979 | S. cerevisiae deletion strains, locus YPR119W, strain clb2, active compounds read low 1 | S. cerevisiae deletion strains, locus YPR141C, strain kar3, active compounds read low 0.975 | S. cerevisiae deletion strains, locus YPR163C, strain tif3, active compounds read low 1 | S. cerevisiae deletion strains, locus YPR167C, strain met16, active compounds read low 0.988 | S. cerevisiae deletion strains, strain wtn01, active compounds read low 0.983 | S. cerevisiae strains, strain wild type, active compounds read low 0.998
